Active and inactive are the calls of the source. Unless noted, no rule for the calls is given here.
Columns and labels:
[1] = anti-His antibody binders, primary screen, artefact control for SMM control protein annotation, biochemical, small-molecule microarray, 635 nm fluorescence (AID 1128); conditions: anti-His Alexa647 antibody binding, higher = more signal;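 also: score merges feature fluorescence with signal-to-noise for each printed compound spot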
[2] = test system: Human papillomavirus type 1a E7 protein (residues 1-88); assay: HPV1a E7 small-molecule binders, primary screen, biochemical, small-molecule microarray, residues 1-88, 635 nm (AID 1129); conditions: small-molecule microarray binding, fluorescence 635 nm; higher = more signal
[3] = molecular target: Focal adhesion kinase 1 (Homo sapiens) (UniProt Q05397); assay: small-molecule microarray binders of FAK, primary screen, biochemical, 635/667 nm fluorescence, BSA, DTT (AID 1130); conditions: PTK2 binding, 635 nm fluorescence, higher = more signal;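 also: composite of spot emission at 667 nm and signal to noise over triplicate slides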
Sequence of Focal adhesion kinase 1 (Homo sapiens) (Q05397 whole entry, looked up): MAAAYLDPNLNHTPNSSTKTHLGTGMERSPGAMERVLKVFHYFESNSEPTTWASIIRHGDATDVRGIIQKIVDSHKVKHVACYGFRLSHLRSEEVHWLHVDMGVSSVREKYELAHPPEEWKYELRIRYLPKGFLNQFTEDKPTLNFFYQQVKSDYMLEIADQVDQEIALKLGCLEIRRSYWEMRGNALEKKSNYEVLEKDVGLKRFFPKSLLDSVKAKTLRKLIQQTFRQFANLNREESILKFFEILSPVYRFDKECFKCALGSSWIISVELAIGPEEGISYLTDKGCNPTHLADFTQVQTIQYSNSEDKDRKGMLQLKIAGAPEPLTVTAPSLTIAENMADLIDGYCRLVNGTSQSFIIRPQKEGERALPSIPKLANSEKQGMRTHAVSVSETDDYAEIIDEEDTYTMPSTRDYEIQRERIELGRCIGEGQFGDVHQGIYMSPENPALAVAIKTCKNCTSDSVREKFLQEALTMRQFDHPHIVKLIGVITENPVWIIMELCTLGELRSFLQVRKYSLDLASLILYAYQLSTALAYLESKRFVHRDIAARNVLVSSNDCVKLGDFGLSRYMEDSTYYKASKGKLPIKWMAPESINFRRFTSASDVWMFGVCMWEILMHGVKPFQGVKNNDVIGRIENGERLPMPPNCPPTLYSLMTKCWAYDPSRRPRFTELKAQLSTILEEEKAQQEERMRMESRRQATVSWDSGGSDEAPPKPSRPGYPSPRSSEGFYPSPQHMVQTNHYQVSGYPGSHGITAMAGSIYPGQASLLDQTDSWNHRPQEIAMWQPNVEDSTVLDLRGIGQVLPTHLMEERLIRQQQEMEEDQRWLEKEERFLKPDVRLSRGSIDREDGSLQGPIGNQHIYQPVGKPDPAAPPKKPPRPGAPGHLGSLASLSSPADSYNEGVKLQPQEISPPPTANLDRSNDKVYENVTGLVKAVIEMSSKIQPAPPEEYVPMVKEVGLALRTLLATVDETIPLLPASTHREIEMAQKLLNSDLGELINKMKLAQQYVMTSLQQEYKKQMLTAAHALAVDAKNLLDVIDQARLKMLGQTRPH

[4] = test system: Fibrinogen (Alexa647-labelled); assay: fibrinogen binders on compound microarrays, profiling panel, artefact control for SMM control-protein annotation, biochemical, small-molecule microarray, 635/667 nm fluorescence (AID 1131); conditions: fibrinogen-A647 binding fluorescence, higher = more signal;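 also: z-score merges 667 nm fluorescence with per-spot signal-to-noise over triplicate slides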
[5] = molecular target: Follistatin (Homo sapiens) (UniProt P19883); assay: follistatin binders on small-molecule microarrays, primary screen, biochemical, small-molecule microarray, 635/667 nm fluorescence (AID 1132); conditions: FST binding, 635 nm fluorescence, higher = more signal
Sequence of Follistatin (Homo sapiens) (P19883 whole entry, looked up): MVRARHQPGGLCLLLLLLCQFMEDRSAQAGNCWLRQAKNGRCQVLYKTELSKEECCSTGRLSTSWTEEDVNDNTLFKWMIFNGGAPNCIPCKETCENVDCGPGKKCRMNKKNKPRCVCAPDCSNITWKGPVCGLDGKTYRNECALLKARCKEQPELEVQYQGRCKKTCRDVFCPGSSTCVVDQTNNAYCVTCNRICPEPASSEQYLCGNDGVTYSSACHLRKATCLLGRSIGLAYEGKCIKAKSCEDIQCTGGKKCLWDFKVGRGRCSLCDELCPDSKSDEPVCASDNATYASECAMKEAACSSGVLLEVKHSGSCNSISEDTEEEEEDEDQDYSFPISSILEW

[6] = molecular target: Fibroblast growth factor 2 (Homo sapiens) (UniProt P09038); assay: FGF2 binders on small-molecule microarrays, primary screen, biochemical, small-molecule microarray, 635/667 nm fluorescence (AID 1133); conditions: small-molecule microarray binding, FGF2, fluorescence 635/667; higher = more signal
Sequence of Fibroblast growth factor 2 (Homo sapiens) (P09038 whole entry, looked up): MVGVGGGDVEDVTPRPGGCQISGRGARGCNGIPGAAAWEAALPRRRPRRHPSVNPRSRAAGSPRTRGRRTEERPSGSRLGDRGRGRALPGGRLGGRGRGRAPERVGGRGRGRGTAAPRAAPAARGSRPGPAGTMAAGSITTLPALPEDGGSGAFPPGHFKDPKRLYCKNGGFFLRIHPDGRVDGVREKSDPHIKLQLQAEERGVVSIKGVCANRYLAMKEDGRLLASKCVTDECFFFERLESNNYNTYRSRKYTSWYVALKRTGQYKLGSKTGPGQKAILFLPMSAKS

[7] = mitochondrial membrane potential change in A549 cells, profiling panel, cell-based, JC-1 fluorescence, basal, 24 h, 100 nL (AID 1138); conditions: higher = more signal;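 also: A549 lung adenocarcinoma cells under basal conditions with no added stimulus; test concentration not given here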
Lefty1 = Lefty1 binders on small-molecule microarrays, primary screen, biochemical, small-molecule microarray, 635/667 nm fluorescence (AID 1139); conditions: small-molecule microarray binding, fluorescence 635/667; higher = more signal
[8] = test system: wheat germ agglutinin (Triticum aestivum), Alexa647-labelled; assay: wheat germ agglutinin binders on compound microarrays, profiling panel, artefact control for SMM control-protein annotation, biochemical, small-molecule microarray, 635/667 nm fluorescence (AID 1140); conditions: WGA-A647 binding, 635 nm fluorescence, higher = more signal;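 also: score merges 667 nm feature emission with signal to noise over triplicate slides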
[9] = molecular target: Luciferin 4-monooxygenase (Photinus pyralis) (UniProt P08659); assay: firefly luciferase enzyme inhibitors, primary screen, biochemical, luminescence, purified enzyme, 2006 set (AID 1141); conditions: SteadyGlo luminescence, 30 min, higher = more signal, called active from +8 up or from −8 down;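 also: cell-free assay with purified firefly luciferase at 100 ng per well in PBS; test concentration not given here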
Sequence of Luciferin 4-monooxygenase (Photinus pyralis) (P08659 whole entry, looked up): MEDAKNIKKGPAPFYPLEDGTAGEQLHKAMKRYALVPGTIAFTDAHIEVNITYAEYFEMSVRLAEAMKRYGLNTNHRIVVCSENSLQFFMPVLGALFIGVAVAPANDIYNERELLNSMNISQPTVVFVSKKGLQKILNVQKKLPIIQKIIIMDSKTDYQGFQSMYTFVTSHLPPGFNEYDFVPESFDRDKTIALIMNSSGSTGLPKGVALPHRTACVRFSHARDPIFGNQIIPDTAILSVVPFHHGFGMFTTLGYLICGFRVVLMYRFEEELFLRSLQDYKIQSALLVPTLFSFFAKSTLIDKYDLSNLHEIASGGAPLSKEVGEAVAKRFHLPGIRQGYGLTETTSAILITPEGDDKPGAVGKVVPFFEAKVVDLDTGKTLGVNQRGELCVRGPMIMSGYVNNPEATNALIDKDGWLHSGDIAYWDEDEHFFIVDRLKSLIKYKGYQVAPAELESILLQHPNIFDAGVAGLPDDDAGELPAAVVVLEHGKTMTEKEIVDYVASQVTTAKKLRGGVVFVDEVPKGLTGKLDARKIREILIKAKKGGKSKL

[10] = test system: Wnt5a (protein binding on small-molecule microarray); assay: Wnt5a binders on small-molecule microarray, primary screen, biophysical, 635/667 nm fluorescence (AID 1142); conditions: 635 nm fluorescence, higher = more signal;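 also: fluorescence read at 667 nm with signal to noise per printed feature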
[11] = cell viability in Huh7 cells, primary screen, cytotoxicity control for HCV replication inhibitor project, CellTiter-Glo luminescence, basal, 48 h (AID 1143); conditions: Huh7 HCV replicon, higher = more signal, called active from +8 up or from −8 down;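 also: Huh7 hepatoma cells carrying a hepatitis C replication reporter with no stimulus; test concentration not given here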
[12] = P. aeruginosa biofilm formation inhibitors, primary screen, PAO1 strain, BacTiter-Glo luminescence, LB-PBS (AID 1144); conditions: 12 h, higher = more signal
[13] = CREB reporter modulators without forskolin, primary screen, cell-based, PC12, CRE-LacZ reporter, unstimulated (AID 1145); conditions: no forskolin, luminescence, 4.5 h, higher = more signal, called active from +8 up or from −8 down
[14] = CREB reporter modulators under forskolin, primary screen, cell-based, PC12, CRE-LacZ reporter, forskolin-stimulated (AID 1146); conditions: luminescence, 4.5 h, higher = more signal, called active from +8 up or from −8 down;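 also: PC12 cells with 6xCRE LacZ reporter stimulated by forskolin 10 µM; beta-galactosidase reporter signal reflecting CREB driven transcription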
[15] = molecular target: Streptavidin (Streptomyces avidinii) (UniProt P22629); assay: streptavidin binders on small-molecule microarray, primary screen, artefact control for SMM compound annotation, biophysical, 635/667 nm fluorescence (AID 1147); conditions: streptavidin binding, higher = more signal;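 also: signal reflects streptavidin binding to arrayed compounds as a control protein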
Sequence of Streptavidin (Streptomyces avidinii) (P22629 whole entry, looked up): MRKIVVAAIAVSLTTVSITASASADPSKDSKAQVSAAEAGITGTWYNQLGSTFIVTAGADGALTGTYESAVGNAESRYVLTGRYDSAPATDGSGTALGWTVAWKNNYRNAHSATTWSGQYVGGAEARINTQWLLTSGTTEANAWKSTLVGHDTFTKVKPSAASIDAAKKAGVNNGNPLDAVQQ

[16] = small-molecule binders of probe aInhba, primary screen, biochemical, small-molecule microarray, 635/667 nm fluorescence (AID 1148); conditions: higher = more signal;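 also: score merges 667nm spot fluorescence with signal-to-noise for antibody binding to printed compounds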
Torsin-1A (Homo sapiens) [17] = molecular target: Torsin-1A (Homo sapiens) (UniProt O14656); assay: torsin A binders from cell lysate, primary screen, small-molecule microarray, wild-type, 635/667 nm (AID 1149); conditions: COS7 hTOR1A-WT lysate, 635 nm fluorescence, higher = more signal
Sequence of Torsin-1A (Homo sapiens) (O14656 whole entry, looked up): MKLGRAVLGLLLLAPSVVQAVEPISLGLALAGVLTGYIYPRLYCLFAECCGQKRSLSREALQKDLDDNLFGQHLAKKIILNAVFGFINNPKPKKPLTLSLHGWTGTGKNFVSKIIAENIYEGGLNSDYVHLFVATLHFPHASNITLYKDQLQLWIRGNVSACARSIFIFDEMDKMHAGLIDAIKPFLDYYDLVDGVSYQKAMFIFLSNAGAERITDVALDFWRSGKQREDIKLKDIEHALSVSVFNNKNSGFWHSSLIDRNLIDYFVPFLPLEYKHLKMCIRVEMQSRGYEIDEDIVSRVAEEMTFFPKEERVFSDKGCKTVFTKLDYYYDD

Torsin-1A (Homo sapiens) [18] = molecular target: Torsin-1A (Homo sapiens) (UniProt O14656); assay: small-molecule binders of mutant TOR1A in lysate, primary screen, cell lysate, small-molecule microarray, COS7 lysate, 635/667 nm fluorescence (AID 1150); conditions: COS7 hTOR1A mutant lysate, 635 nm fluorescence, higher = more signal;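 also: score pools 667 nm emission and signal to noise measuring lysate protein binding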
[19] = test system: Sonic hedgehog protein (Shh); assay: small-molecule binders of Shh protein, primary screen, biochemical, small-molecule microarray, 635/667 nm fluorescence (AID 1151); conditions: small-molecule microarray binding, 635 nm fluorescence; higher = more signal;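 also: Shh protein binding to compounds spotted on small-molecule microarray slides; score combines spot fluorescence intensity with signal-to-noise across triplicate slides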

| Structure (SMILES) | composite z-score [1] | composite z-score [2] | composite z-score [3] | composite z-score [4] | composite z-score [5] | composite z-score [6] | z-score [7] | composite z-score (Lefty1) | composite z-score [8] | z-score [9] | composite z-score [10] | z-score [11] | z-score [12] | z-score [13] | z-score [14] | composite z-score [15] | composite z-score [16] | composite z-score (Torsin-1A (Homo sapiens) [17]) | composite z-score (Torsin-1A (Homo sapiens) [18]) | composite z-score [19] |
| --- | --- | --- | --- | --- | --- | --- | --- | --- | --- | --- | --- | --- | --- | --- | --- | --- | --- | --- | --- | --- |
| C=C(C(=O)CC[C@H](OC(=O)c1ccccc1-c1ccccc1C(=O)O)c1cccc(OCCO)c1)C(C)C | 0.0001 | -0.399 | 0.0444 | 0.0591 | 0.319 | 0.85 | -0.697 | 0.485 | 0.36 | -0.373 (inactive) | -0.103 | -0.208 (inactive) | -0.125 (inactive) | 0.102 (inactive) | 3.19 (inactive) | -0.186 | -0.0719 | -0.492 | -0.0541 | 0.432 |
| O=C(Cc1ccccc1)[C@H]1C2C=CCCC(c3ccccc3)=C2CN1Cc1ccccc1 (stereo not given in full) | -0.162 | -0.304 | -0.241 | -0.0983 | 0.436 | 0.869 | 1.77 | -0.519 | -0.394 | -1.06 (inactive) | 0.0277 | -0.408 (inactive) | -0.886 (inactive) | 4.3 (inactive) | -0.0521 (inactive) | -0.144 | -0.0494 | 0.219 | -0.412 | 0.0701 |
| CN(C)C(=O)[C@]1(CCC(=O)OC(C)(C)C)N=C(c2ccc(OCCCO)cc2)O[C@@H]1c1ccccc1CN=[N+]=[N-] | 1.31 | 1.21 | 0.706 | 0.961 | 1.25 | -0.0399 | 1.03 | 0.0183 | 1.42 | -0.703 (inactive) | 1.44 | -1.5 (inactive) | -1.42 (inactive) | -0.744 (inactive) | -0.147 (inactive) | 0.588 | -0.071 | 1.53 | 1.24 | -0.646 |
| CC1=C2[C@@H](CCc3ccccc3)OB(O)C[C@@H]2[C@@H]2C(=O)N(Cc3ccccc3)C(=O)[C@@H]2C1 | 0.0349 | 0.55 | -0.0683 | 0.987 | 0.946 | 0.33 | 0.758 | 0.388 | 0.505 | -0.653 (inactive) | 0.0023 | -0.23 (inactive) | 0.615 (inactive) | 0.39 (inactive) | -0.138 (inactive) | -0.189 | -0.285 | 0.572 | 0.333 | 0.792 |
| O=C1CS(=O)(=O)C(c2cccc([N+](=O)[O-])c2)N1c1ccccc1 (stereo not given) | 1.67 | 1.16 | 0.596 | 0.522 | 0.469 | 0.698 | 1.53 | -0.269 | 0.909 | -1.61 (inactive) | 0.388 | -1.67 (inactive) | -1.16 (inactive) | -0.231 (inactive) | -1.44 (inactive) | 0.392 | 1.03 | 0.909 | 0.655 | 0.781 |
